# Measured values from PubChem BioAssay AID1259415 (National Center for Advancing Translational Sciences (NCATS), 2018).
# Screen size: about 410,000 compounds; about 18,000 (4.4%) were called active. Inconclusive results (about 7%) are left out. What follows is part of a selection rich in actives, with near analogues and random picks from the rest. Unmarked numbers belong to inactive results. No stated cut-off is given here; in the data, active means activity change below about -60%; inconclusive means no clear call, values can overlap the other calls; inactive means above about -39%.
# Test: qHTS Assay for inhibitors of the human cytomegalovirus (HCMV)
# Details: HFF cells, HCMV-luciferase reporter, 72 h; at 57.5 µM; hits give low values
# Outline: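 Two compound doses tested in HFFs infected with HCMV-luciferase, MOI 1 PFU/cell, 72 h at 37C. Lysate luminescence read with OneGlo; data normalized against buffer-only and 10uM Salinomycin inhibitor controls.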
# On the % scale 0 is the no-effect control and ±100 the full control effect.
row,SMILES,"activity change, negative = inhibition"
1,COc1cc(NC(=O)CSc2nc3nc(C)c(Cc4ccc(C)cc4)c(C)n3n2)cc(OC)c1OC,0%
2,Cc1cc(C)c(NC(=O)CN2C(=O)c3cccnc3Oc3ccc(Cl)cc32)c(C)c1,0%
3,CCOC(=O)[C@]12CCC=C1N(Cc1cccc3ccccc13)C(=O)[C@H](CC(=O)NCc1cccc(C(F)(F)F)c1)C2,19.4%
4,Cc1cccc(-c2nc(SCC(=O)Nc3cc(C)on3)c3c(=O)n(C)c(=O)n(C)c3n2)c1,-3.8%
5,COC(=O)CC(CC(=O)OC)n1cccc1,19.2%
6,CC(C)(C)CC(C)(C)NCC(O)COCCOc1ccc(Br)cc1 (centres undefined),-100% (active)
7,COc1cccc(NC(=O)c2csnn2)c1,24.9%
8,Cc1nn(-c2ccccc2)c(-n2cccc2)c1C(=O)O,-33.7%
9,COc1cc(Cl)c(C)cc1NC(=O)CSc1nnc(CN2CCCC2)o1,-9.81%
10,Fc1ccccc1C(c1nnnn1Cc1ccc2c(c1)OCO2)N1CCN(Cc2ccccc2)CC1 (centres undefined),-2.67%
11,Cc1ccccc1OCc1nc2c3cnn(-c4ccccc4F)c3ncn2n1,2.88%
12,CCc1nnc(SCc2nc(-c3cccc(C)c3)oc2C)c2cc3sc(C)cc3n12,22.7%
13,COc1ccccc1N1CCN(C(=O)c2ccc(Cl)c(S(=O)(=O)N3CCCC3)c2)CC1,-64.9% (active)
14,COc1ccc(NC2=CC(=S)NC(C)(C)C2)cc1,42.8%
15,COc1cccc(N2CCN(CC(=O)Nc3ccnn3C3CCCC3)CC2)c1,-60.5% (active)
16,CCOc1ccc2nc(N3CCCC(C(=O)Nc4cc(C)ccc4C)C3)sc2c1 (centres undefined),69.3%
17,CCOCCCNC(=O)c1c(NC(=O)Cc2coc3ccc(C)cc23)sc2c1CCC2,-5.35%
18,O=C(c1ccc(Cl)cc1)c1ccc(OCC(O)CN2CCCCC2)cc1 (centres undefined),-63.1% (active)
19,O=C(CCNC(=O)c1ccc(Br)cc1)Nc1cccc(S(=O)(=O)N2CCCCC2)c1,-23.8%
20,COC1C(O)C(C)OC(OC2CCC3(C=O)C(CCC4C3CCC3(C)C(C5=CC(=O)OC5)CCC43O)C2)C1O (centres undefined),-106% (active)
21,CC(C)CC(=O)NCC(c1ccc2c(c1)OCO2)N1CCN(c2ccc(F)cc2)CC1 (centres undefined),1.29%
22,Oc1c(CN2CCN(c3ccc(F)cc3)CC2)cc(Cl)c2cccnc12,-102% (active)
23,NS(=O)(=O)c1ccc(CCNC(=O)c2ccc(Cl)c(S(=O)(=O)N3CCCCCC3)c2)cc1,-69.2% (active)

row,SMILES,"activity change, negative = inhibition"
1,COC(=O)c1ccc(NC(=O)CSc2n[nH]c(-c3ccccc3)n2)cc1,16.1%
2,O=C(NCc1cccnc1)c1ccc(CS(=O)(=O)c2ccc(Br)cc2)o1,-24.5%
3,COc1ccc(NS(=O)(=O)c2ccc(N3CCOCC3)c(NC(=O)c3ccccc3Br)c2)cc1,0%
4,Nc1nc(Nc2ccccc2F)nc(NC2CCCCC2)c1[N+](=O)[O-],-66% (active)
5,CC(=N\NC(=O)c1cc(Br)ccc1O)/C(=N/O)C(=O)Nc1ccccc1,0%
6,Cc1ccc(C)c(NC(=O)c2ccc(OC(=O)c3ccco3)cc2)c1,71.3%
7,NS(=O)(=O)c1ccc(CNC(=O)c2cnccn2)cc1,8.17%
8,C[C@@H]1CC[C@@]2(OC1)O[C@H]1C[C@H]3[C@@H]4CC=C5C[C@@H](O)[C@H](O)C[C@]5(C)C4CC[C@]3(C)[C@H]1[C@@H]2C (some centres undefined),-70.9% (active)
9,Cc1cccc(NC(=O)Nc2cccc(Oc3c(F)c(F)c(F)c(F)c3F)c2)c1,-76.5% (active)
10,CN(CC(=O)O)S(=O)(=O)c1ccc2oc3ccccc3c2c1,-8.55%
11,CC1=NN(C(=O)CCc2ccccc2O)C(O)(C(F)(F)F)C1 (centres undefined),-66% (active)
12,Cc1ccc(C(=O)Nc2ccc(OCc3cc(=O)n4c5c(sc4n3)CCCC5)cc2)cc1,7.24%
13,Cc1onc(-c2c(Cl)cccc2Cl)c1C(=O)c1c[nH]c(C(=O)NC2CC2)c1,16.8%
14,O=S(=O)(c1ccc(F)cc1)N1CCN=C1SCc1cccc(F)c1,-18.5%
15,CCn1c2ccccc2c2cc(CN3CCN(Cc4cccc(Cl)c4)CC3)ccc21,-0.564%
16,Cc1ccccc1CN1CCC(CNC(=O)c2c(C)oc3ncnc(N4CCCCC4)c23)CC1,-4.04%
17,O=C(NC1CCCC1)N1CC(=O)N2[C@H](C1)[C@@H](c1ccc(Br)cc1)[C@@H]2CO,13.9%
18,CN(C)S(=O)(=O)c1cc(C(=O)N2CCC(C(=O)O)(c3ccccc3)CC2)ccc1Cl,14.8%
19,Cc1ccc(C(C(=O)NCC2CCCO2)N(C(=O)c2snc(C(N)=O)c2N)c2ccc(C(C)C)cc2)o1 (centres undefined),-9.39%
20,O=C(Cn1c(=O)n(CC2CS2)c2ccccc21)N1CCCCC1 (centres undefined),-89.4% (active)
21,O=C(c1n[nH]c2c1CCC2)N1CCCC(Nc2cccc(F)c2)C1 (centres undefined),9.79%
22,COc1ccc(NC(=O)CSc2nnc(-c3nnn(-c4ccc(F)cc4)c3C)o2)cc1,10.5%
23,CCOC(=O)CN(C(=O)COc1nc(C)cc(C)c1C#N)c1ccc(Cl)cc1,-1.87%

row,SMILES,"activity change, negative = inhibition"
1,O=C(Nc1ccc(OC(F)(F)F)cc1)c1ccc2c(c1)no[n+]2[O-],-88.8% (active)
2,COc1ccc(OC)c(NC(=O)C2CCCN(S(=O)(=O)c3ccc4c(c3)CCCC(=O)N4)C2)c1 (centres undefined),5.92%
3,O=c1oc2ccccc2cc1-c1cn(-c2ccccc2)c(=S)[nH]1,-86.5% (active)
4,CCCN1CCN(CCCNC(=O)Cn2nc(CC)n3c(cc4occc43)c2=O)CC1,35.8%
5,C#CCN(C[C@H]1[C@H](OC(=O)NC2CCCC2)[C@H](OC(=O)NC2CCCC2)C[C@H]2C(=O)N(c3ccccc3)C(=O)[C@@H]12)S(=O)(=O)c1ccc(C)cc1,-6.21%
6,O=C(Nc1ccccc1)N1CCC(C(=O)N2CCN(Cc3ccccc3)CC2)CC1,0%
7,O=C(COc1ccccc1)NCc1ccc2c(c1)CCN2C(=O)c1ccc(F)cc1,-6.87%
8,CC(=O)N1Cc2cc(C(=O)NCc3cccc(F)c3)nc(-c3cccc(C4=CCCCC4)c3)c2[C@H]1CCO,3.64%
9,CCCOc1ccc(N2C(=O)CC(N(CCc3ccc(S(N)(=O)=O)cc3)C(C)=O)C2=O)cc1 (centres undefined),29.6%
10,COc1ccc(/C=N/n2c(C)cc(C)cc2=O)cc1,-24.9%
11,COC(=O)c1cnn(-c2ccc(C(=O)Nc3ccc(OC(F)(F)F)cc3)cc2)c1N,-14.8%
12,Cc1ccccc1-n1c(C)cc(/C=N/NC(=O)c2ccc(CN3CCOCC3)cc2)c1C,-25.2%
13,COc1cccc(C(c2c(O)cc(C)n(Cc3ccco3)c2=O)N2CCN(c3ccccc3)CC2)c1 (centres undefined),7.72%
14,CCOc1ccccc1NC(=O)Cn1nnc(C(=O)Nc2ccc(C)c(C)c2)c1N,-18.4%
15,CC1=C(C(=O)OC(C)(C)C)C(c2ccc(Br)cc2)NC(=O)N1CCCC(=O)O (centres undefined),-18.5%
16,N#Cc1ccccc1Sc1ccccc1C(=O)OCC(=O)NC1CCCCC1,-31.3%
17,CCN(CCCNC(=O)c1cc(Nc2ccc(OC)cc2)nc2ccccc12)c1cccc(C)c1,-61.5% (active)
18,Cc1ccnc(NC(=O)c2ccc(NC(=O)c3ccco3)cc2)c1,-84.7% (active)
19,COc1ccc(C(=O)Nc2ccccc2C(=O)N/N=C/c2ccc(O)c(OC)c2)cc1,-71.4% (active)
20,O=C(COc1ccc(Cl)cc1)Nc1ccc(-c2nc3cc(Cl)ccc3o2)c(O)c1,71.6%
21,C/C(=N\NC(=S)NC1CCCCC1)c1ccc(C)o1,-90.6% (active)
22,O=C(c1ccc2c(c1)N(Cc1ccccc1)C(=O)c1ccccc1S2(=O)=O)N1CCC(Cc2ccccc2)CC1,4.82%
23,O=C(CCCCn1c(=O)c2ccccc2n(CC(=O)Nc2cccc(C(F)(F)F)c2)c1=O)NCc1ccc2c(c1)OCO2,-22.6%

row,SMILES,"activity change, negative = inhibition"
1,COc1ccc(Nc2ncnc3ccc(Br)cc23)c(OC)c1,-98.7% (active)
2,CCOC(=O)c1nnn(CC(=O)NC(=O)Nc2ccccc2F)c1C(=O)OCC,11.6%
3,O=C(O)CC(SCC(=O)Nc1ccc(Br)cc1)C(=O)O (centres undefined),-19%
4,Cc1cccc(C(=O)N2CCc3cc(CNC(=O)Cc4ccc(F)cc4)ccc32)c1,5.96%
5,CCCCC(=O)OC1=CN(Cc2ccccc2)S(=O)(=O)c2ccccc21,-6.62%
6,COc1cccc(C(=O)NC2(C(F)(F)F)C(=O)Nc3c2c(=O)[nH]c(=O)n3-c2ccc(C)cc2)c1 (centres undefined),23.5%
7,O=c1c2ccccc2nc(/C=C/c2ccc(F)cc2)n1-c1ccccc1O,-99.8% (active)
8,COc1ccc(OC)c(-n2nnc3c(sc4nc(C)c(Br)c(C)c43)c2=O)c1,-8.62%
9,O=C1CC(c2ccc(F)cc2F)c2cc3c(cc2N1)OCO3 (centres undefined),-1.6%
10,CCc1ccc(NC(=O)CCNS(=O)(=O)c2cccs2)cc1,24.2%
11,CCC(=O)NC(Nc1cc(C)ccn1)(C(F)(F)F)C(F)(F)F,27.3%
12,O=C(O)c1ccc(Nc2nc(-c3ccccc3)c3cc(Br)ccc3n2)cc1,27.8%
13,CCOc1ccc(CCNC(=O)COC(=O)CCS(=O)(=O)c2ccc(C)cc2)cc1OCC,55.9%
14,O=C(c1ccccc1F)N1CCC(c2nc3c(nnn3Cc3cccc(F)c3)c(=O)[nH]2)CC1,67.9%
15,CCOc1ccccc1Nc1nnc(SCC(=O)Nc2cc(C)on2)s1,45.8%
16,CNP1(NC)=Nc2nn(-c3ccccc3)c(N)c2C(c2ccccc2)=N1,43.5%
17,Cc1ccc(Cl)cc1NC(=O)CSc1nc2ccccc2nc1Cc1ccccc1,36.7%
18,CCCCN(CC)C(=O)c1c[nH]c2ccc(S(=O)(=O)Nc3cccc(OC)c3)cc2c1=O,7.97%
19,CC1CCCCN1CC(=O)N1CCCc2c1c(=O)oc1ccc(OCc3ccccc3)cc21 (centres undefined),-2.34%
20,Cc1ccsc1C(=O)C1CCCN(Cc2ccc(O)cc2)C1 (centres undefined),66.6%
